Rows were chosen to be rich in hits. Some 27% of all compounds tested hit in one or more screens of this group.
CYP2C19 act = increases human CYP2C19 enzyme activity | activation factor at 5 µM | AID 1025 | 96,000 tested, under 10 active | recombinant CYP2C19, luciferin-H EGE luminescence; hits give high values; 0 = fully inhibited enzyme, 1 = untreated enzyme;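 active = activation factor of at least 2 at 5 µM in the primary screen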;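 note: 0 = wells with 2.5 mM tranylcypromine and 1 = vehicle-only wells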
sEH inh = inhibitors of human soluble epoxide hydrolase; recombinant human sEH enzymatic activity assay; inhibition, % at 2 µM; actives 0.34% (n = 91,000); AID 707; in the data active = inhibition above about 80%
Target sequence (P34913 whole entry, looked up): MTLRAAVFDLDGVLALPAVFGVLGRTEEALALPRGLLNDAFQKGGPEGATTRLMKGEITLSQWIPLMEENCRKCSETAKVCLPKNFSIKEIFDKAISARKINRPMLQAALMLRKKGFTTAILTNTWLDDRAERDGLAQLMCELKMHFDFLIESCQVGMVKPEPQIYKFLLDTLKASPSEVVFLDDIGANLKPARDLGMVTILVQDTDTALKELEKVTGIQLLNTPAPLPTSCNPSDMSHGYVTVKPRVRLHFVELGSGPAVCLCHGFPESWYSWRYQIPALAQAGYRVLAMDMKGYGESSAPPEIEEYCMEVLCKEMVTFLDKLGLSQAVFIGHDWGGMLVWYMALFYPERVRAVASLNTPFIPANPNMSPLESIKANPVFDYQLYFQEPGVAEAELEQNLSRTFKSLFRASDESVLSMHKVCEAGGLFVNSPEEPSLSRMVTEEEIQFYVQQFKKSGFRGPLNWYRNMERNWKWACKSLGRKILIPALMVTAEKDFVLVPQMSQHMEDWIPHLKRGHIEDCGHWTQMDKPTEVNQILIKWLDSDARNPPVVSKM
CYP2C9 inh = inhibitors of human CYP2C9; P11712; CYP2C9 Supersomes, luciferin-H conversion, luminescence; inhibition, % at 5 µM; actives 20% (n = 96,000);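 active = blocking of liver enzyme CYP2C9 beyond about 50% at 5 µM, limit read from the data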
sEH act = soluble epoxide hydrolase (human) activation; actives 0.04% (n = 91,000); AID 717; purified human sEH enzymatic activity, activator screen; activation, % at 2 µM; P34913; in the data active = activation above about 37%
CYP2C19 inh = blocks human cytochrome P450 2C19; P33261; CYP2C19 Supersomes, luciferin-H EGE luminescence, 30 min; inhibition, % at 5 µM; actives 21% (n = 96,000); AID 778;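 active = CYP2C19 inhibition above a set limit at 5 µM in the primary screen, cut at about 50% in these data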;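 note: plate controls were negative control wells for no effect and 2.5 mM tranylcypromine positive control for full effect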
CYP2C9 act = increases human cytochrome P450 2C9 activity; recombinant CYP2C9, luciferin-H conversion, luminescence; hits give high values; factor 1 = untreated enzyme, 0 = blocked; activation factor at 5 µM; actives 1.4% (n = 96,000); AID 1024;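 active = activation factor of 2 or more for CYP2C9 at a 5 µM dose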;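 note: 0 = sulfaphenazole-blocked wells and 1 = vehicle-only wells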
An asterisk follows results filed as active; . = not tested or not shown.

SMILES	CYP2C19 act	sEH inh	CYP2C9 inh	sEH act	CYP2C19 inh	CYP2C9 act
CC(C)NC(=O)c1onc(CSc2ccc(Cl)cc2)c1C(=O)O	0.8	8	70*	-2	19	0.3
CC(C)(C)C(=O)CC1(O)C(=O)N(Cc2ccccc2)c2ccccc21 (stereo unspecified)	0.3	0	54*	3	72*	0.5
COc1ccc(/C=N/Nc2nc3ccccc3o2)cc1O	0.5	3	52*	-3	51*	0.5
c1ccc(-c2cc(-c3nnc4n3N=C(c3ccc5ccccc5c3)CS4)[nH]n2)cc1	1	7	49	-7	5	0.5
O=C(c1cc2c(s1)-c1ccccc1OC2)N1CCN(c2ccccc2)CC1	0.3	.	71*	.	72*	0.3
O=C(O)C(CCCCN1C(=O)C2C3C=CC(C3)C2C1=O)N1C(=O)C2C3C=CC(C3)C2C1=O (stereo unspecified)	1.1	-14	4	14	-12	1
CN(C)/C=C(\C#N)c1nc2ccccc2[nH]1	1.1	-6	-12	7	-10	1.1
Cc1ccc(C(=O)COC(=O)C2C3C=CC(C3)C2C(=O)OCC(=O)c2ccc(C)c(C)c2)cc1C (stereo unspecified)	0.7	-15	51*	16	29	0.5
Cn1c(-c2ccc(CN3CCCCC3)o2)nc2ccccc21	1	-38	2	34	5	1
CCCCNC(=O)c1onc(CSc2cc(C)ccc2C)c1C(=O)O	0.9	-4	78*	5	10	0.2
Cn1c2ccccc2c2c(C(=O)O)cn(C3CCCC3)c(=O)c21	1	9	12	-8	2	0.9
Cc1cccn2c(=O)c3cc(C(=O)N4CCCc5ccccc54)n(C)c3nc12	.	-23	.	24	.	.
CCOc1ccc(Br)cc1C1C(C(=O)OC)=C(N)Oc2cc(N(C)C)ccc21 (stereo unspecified)	0.1	12	85*	-11	94*	0.1
CC(=O)Nc1c(C(=O)N2CCCCCC2)cnn1-c1ccccc1Cl	.	6	.	-3	.	.
Cc1ccc(CNC(=O)C2CCC(=O)N2CCc2ccccc2)cc1 (stereo unspecified)	0.9	5	-9	-6	10	1.1
CCn1c2ccccc2c2nnc(SCCCn3c(=O)[nH]c4ccccc43)nc21	0.2	2	88*	-3	78*	0.1
Cc1nc(SC2C=CS(=O)(=O)C2)n[nH]1 (stereo unspecified)	1	-16	1	14	1	1
Clc1cccc(Cl)c1CSc1nnc(-c2sccc2-n2cccc2)o1	0.9	-15	-64	18	10	1.6
Cc1ccc(-c2cc(C(=O)NCc3ccco3)c3ccccc3n2)s1	0.9	-7	23	10	13	0.8
COc1ccccc1NC(=O)CSc1nnc(-c2ccoc2C)n1CC1CCCO1 (stereo unspecified)	0.9	7	11	-8	14	0.9
Cc1ccc(C2=CC(c3ccc(N(C)C)cc3)n3nnnc3N2)cc1 (stereo unspecified)	0.2	-16	65*	14	78*	0.3
COc1cc(C2N(c3ccc(F)cc3)C(=O)C3CCCN32)cc(OC)c1OC (stereo unspecified)	0.8	6	11	-7	18	0.9
O=C(CSc1nc(-c2ccccc2)c(-c2ccccc2)[nH]1)N1CCN(S(=O)(=O)c2ccccc2)CC1	0.1	-5	80*	4	86*	0.2
CCc1ccc(NS(=O)(=O)c2cccs2)cc1	0.4	-4	67*	2	56*	0.3
COc1cc(NC(=O)C2CCCN2S(=O)(=O)c2ccc3c(c2)CCC(=O)N3)cc(OC)c1 (stereo unspecified)	0.9	.	60*	.	14	0.4
SMILES	CYP2C19 act	sEH inh	CYP2C9 inh	sEH act	CYP2C19 inh	CYP2C9 act
C/C(=N\NC(N)=O)c1ccc(Cl)cc1	0.9	4	16	-3	15	0.8
Cc1ccc(SCC(=O)Nc2ccccc2C(=O)O)cc1	0.7	8	85*	-8	34	0.2
COc1cc(CC(=O)NCCc2ccc(OCc3ccccc3)cc2)c([N+](=O)[O-])cc1OC	0.4	-12	49	12	61*	0.5
O=C(c1ccc2c(c1)N(Cc1ccccc1)C(=O)c1ccccc1S2)N1CCCC1	0.4	11	49	-11	63*	0.5
COc1ccc(-n2c(COc3cccc4ccccc34)nnc2SCC#N)cc1	.	8	.	-3	.	.
O=C(CSc1nc2ccccc2o1)c1cc2ccccc2oc1=O	.	5	.	-6	.	.
Cc1cc(NCc2ccc(F)cc2Cl)n2nnnc2n1	0.9	.	17	.	7	0.8
Cc1ccc(/C=N/NC(=O)CCCOc2ccc(Cl)cc2Cl)cc1[N+](=O)[O-]	0.9	27	32	-26	9	0.7
COCCN1C(=O)c2ccccc2C(C(=O)Nc2ccc3c(c2)OCCO3)C1c1ccc(F)cc1 (stereo unspecified)	1	-12	2	16	-3	1
CCC(C)NC(=O)c1ccccc1NC(=O)CN(c1ccc(OC)cc1)S(C)(=O)=O (stereo unspecified)	0.3	7	98*	-4	72*	0
O=C(/C=C/c1ccc(O)cc1)c1ccc(NC2=C(N3CCCCC3)C(=O)c3ccccc3C2=O)cc1	0.3	4	49	-4	69*	0.5
COc1ccc(OC)c(S(=O)(=O)NCc2cccnc2)c1	0.9	-3	-30	3	13	1.3
O=C1CCCN1c1ccc(S(=O)(=O)Nc2ccc3c(c2)OCCO3)cc1	0.6	-8	40	7	44	0.6
NC(=O)CCCCC(=O)OCCCc1cccs1	0.9	.	4	.	9	1
CCc1ccc(CCC(=O)Nc2ccc(C)c(C)c2)o1	0.5	.	14	.	51*	0.9
COc1cccc(CNc2ccc3c(c2)CCC3)c1	0.9	5	-11	-8	13	1.1
N#Cc1c(NC(=O)CSc2ncn[nH]2)sc2c1CCCCC2	0.8	.	71*	.	15	0.3
N#Cc1c2n(c(=S)n(-c3ccccn3)c1=O)CCCCC2	1	8	8	-9	2	0.9
Cc1ccc(Cn2nnc3c(=O)[nH]c(C4CCCN(C(=O)Nc5ccc(F)cc5)C4)nc32)cc1 (stereo unspecified)	1.1	50	-1	-48	-7	1
Cc1cccc(Cn2c(N(C)Cc3ccccc3)nc3c2c(=O)[nH]c(=O)n3C)c1	0.7	-8	26	6	26	0.7
Cn1c(CN2CCCC2)nc2cc(NC(=O)C3CCCCC3)ccc21	1	18	8	-16	0	0.9
C=C(C)Cn1c(C2CC(=O)N(Cc3ccccc3)C2)nc2ccccc21 (stereo unspecified)	0.4	.	71*	.	55*	0.3
O=S(=O)(Nc1nc2ccccc2nc1N1CCN(c2ccccn2)CC1)c1ccc(Cl)cc1	0.7	-6	100*	9	34	0
CCOC(=O)CCCNS(=O)(=O)c1c(C)ccc2nsnc12	.	3	.	-2	.	.

Source: PubChem (several laboratories)
